Test results: PubChem BioAssay (NCI)
“And” between values parts separate entries of the source, which are not always exact repeats. Identical values can stand only once. The panel holds about 83,000 compounds, 20% with a hit somewhere; the sample as a whole holds those more often.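 Method: cells in 96-well plates; compound added at one concentration; 48 h incubation; percent growth measured; values under 10 scored active.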 The source made the active and inactive calls.

These compounds were tested on SW-620 colon (assay: NCI-60 one-dose screen, 48 h (100 = growth as untreated, 0 = no growth, -100 = all killed)). Details: 10 µM unless noted.
With `CN1CCN(C(=O)Oc2cc3c(c4ccccc24)[C@H](CCl)CN3C(=O)c2cc3cc(OCCCN4CCC4)ccc3[nH]2)[C@H]2CSSC[C@H]21` the growth was 4.18% (active).
With `N#Cc1cc(-c2ccc3ncnc(N4CCc5cc(F)c(Cl)cc54)c3c2)cnc1N` the growth was 25.2% (inactive).
With `CC1=NN(C2=NC(=O)C(CC(=O)Nc3ccccc3C(F)(F)F)S2)C(c2ccc(N(C)C)cc2)C1` (centres undefined) the growth was 60.5% (inactive).
`O=C1Nc2ccccc2/C1=C/C(=O)c1cc2ccccc2oc1=O` was tested, and the growth was 2.06% (active).
With `Cc1ccccc1NC(=O)c1cccc(NC(=O)CCl)c1` the growth was 41.7% (inactive).
In the case of `Cn1cc(-c2cc(N)n3nc(-c4c[nH]c5ccccc45)cc3n2)c2cc(Br)ccc21`, the growth is reported as -84.3% (active).
With `Nc1nc2cc(-c3ccc4ncnc(NCc5ccccc5)c4c3)ccc2o1` the growth was 24.1% (inactive).
With `O=C(N/N=C/c1ccc(-c2cccc([N+](=O)[O-])c2)s1)c1[nH]c2ccc(Br)cc2c1-c1ccccc1` the growth was 99% (inactive).
In the case of `Cc1nc(Nc2ccccn2)sc1C1=NNC(c2ccccc2F)C1` (centres undefined), the growth is reported as 32.1% (inactive).
`CC(C)(C)c1ccc(OCc2nc3ccccc3n2-c2cccc(N)c2)cc1` was tested, and the growth was 77% (inactive) and 116% (inactive).
For `CC1=C(C(=O)OCc2ccccc2)C(c2cccc3ccccc23)n2c(nc3ccccc32)N1` (centres undefined), the growth was 23.7% (inactive).
`Cc1cc(=O)oc2cc(OCC(O)CNN3C(=O)c4cccc5c(N6CCN(C)CC6)ccc(c45)C3=O)ccc12` (centres undefined) was tested, and the growth was 84.3% (inactive).
In the case of `CN(C)CCOc1ccc(C(=O)C2[C@H](c3ccc(Cl)cc3)[C@@H](c3ccccc3)NC23C(=O)Nc2ccc(Cl)cc23)cc1` (some centres undefined), the growth is reported as -87.2% (active).
In the case of `O=C1Nc2cc(-c3ccc(NS(=O)(=O)c4ccc(-c5ccccc5)cc4)cc3)ccc2/C1=C/c1ccc[nH]1`, the growth is reported as 8.95% (active).
`CCCSc1nnc(-c2sc3nc4ccccc4n3c2C)o1` was tested, and the growth was 108% (inactive).
In the case of `COc1ccc2[nH]c(O)c(N=Nc3nc(-c4ccc(C#N)cc4)cs3)c2c1`, the growth is reported as 63.3% (inactive).
In the case of `CCOc1ccc2[nH]c(=O)c(C(c3nnnn3CC3CCCO3)N3CCN(Cc4ccccc4)CC3)cc2c1` (centres undefined), the growth is reported as 98.8% (inactive).
With `Cc1cccc(NCC(=O)N2CCN(c3ncnc4c3cnn4-c3ccccc3)CC2)c1` the growth was 81.5% (inactive).
For `COc1ccc(NC(=O)CSc2nnc(-c3ccc(-c4nc5ccc(Cl)cc5[nH]4)cc3)o2)cc1`, the growth was 20.3% (inactive).
With `N/C(=N\c1nc2ccccc2s1)NC(=O)Nc1ccccc1[N+](=O)[O-]` the growth was 31% (inactive).
In the case of `N#CC1=C(c2cccs2)Nc2c(c(-c3ccccc3)nn2-c2ccccc2)C12C(=O)Nc1ccc(Cl)cc12` (centres undefined), the growth is reported as 21.3% (inactive).
`Cn1cc(-c2cc3nc(-c4cn(C)c5ncccc45)cc(N)n3n2)c2cc(F)ccc21` was tested, and the growth was 61% (inactive).
For `C#CCN(C)CCCOc1ccc(N(C)C(=O)c2cc(C(C)C)c(O)cc2O)cc1Cl`, the growth was 12.2% (inactive).
With `COc1cc(NC(=O)CSc2nnc(-c3ccc(-c4nc5ccc(Cl)cc5[nH]4)cc3)o2)cc(OC)c1OC` the growth was 40.1% (inactive).
With `CS(=O)(=O)Nc1cc(-c2ccc3ncnc(N4CCc5cc(F)c(Cl)cc54)c3c2)cnc1Cl` the growth was 32.7% (inactive).
With `CC1=C(C(=O)Nc2ccccc2)C(c2cccc3ccccc23)n2c(nc3ccccc32)N1` (centres undefined) the growth was 67.6% (inactive).
`COc1cc(C2CC(c3ccc(C(F)(F)F)cc3)=Nc3c(N)nc(N)nc3N2)ccc1Oc1nc(Nc2ccc(F)cc2)nc(N(C)C)n1` (centres undefined) was tested, and the growth was 53.2% (inactive).
In the case of `C[C@@H]1[C@H]2C[C@@H](C[C@H]1NCc1nc3ccccc3n1C1CCCCCC1)C2(C)C`, the growth is reported as 49.6% (inactive).
`CS(=O)(=O)Nc1cccc(-n2cnc3cc(-c4ccc(O)cc4)ccc32)c1` was tested, and the growth was 46.2% (inactive).
`COc1ccc2c(c1)C(=O)N(C)C2C1c2c(cc3c(c2OC)OCO3)CCN1C` (centres undefined) was tested, and the growth was 23.9% (inactive).
`CCOc1ccc(-c2cc(-c3cc(C(C)C)c(O)cc3C)nn2-c2ccc(S(N)(=O)=O)cc2)cc1` was tested, and the growth was 33.3% (inactive).
`O=C(c1ccc(O)cc1)C1[C@H](c2ccc(Cl)cc2)[C@@H](c2ccccc2)NC12C(=O)Nc1ccc(Br)cc12` (some centres undefined) was tested, and the growth was -58.1% (active).
`COc1cc(CNC(=O)C[C@H](C)CCC=C(C)C)ccc1OCc1cn(-c2ccccc2Cl)nn1` was tested, and the growth was 80.2% (inactive).
In the case of `Cc1ccc(Cl)cc1NC(=O)Nc1nc2ccc([N+](=O)[O-])cc2s1`, the growth is reported as -21.9% (active).
